Experimental data published in PubChem BioAssay AID623868 (Vanderbilt High Throughput Screening Facility, 2012).
In all, about 2,100 compounds went through this assay and about 760 (36%) were called active.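 Rule for the calls: active = thallium-flux fluorescence traces judged by eye to show enhanced or reduced glutamate response, manual score 1 or -1, so both directions (some results past the limit were not filed as active); inactive = the rest, including fluorescent or raised-baseline compounds.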 The list is a sample of the results.

Experiment: non-GIRK thallium flux modulation in mGlu8 cells, confirmation, counter-screen for GIRK activator project, cell-based, HEK-293 rmGlu8, no GIRK (AID 623868);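 note: extra codes mark interference with 3 for fluorescent and 4 for baseline rise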
Conditions: thallium flux fluorescence, at 10 µM, actives lie on both sides, codes: 1 enhancer, -1 blocker, 0 none, thallium stimulus containing EC20 glutamate
With `O=C(O)c1ccccc1C(=O)Nc1ccc(-c2csc(-c3ccccc3)n2)cc1` the manual score was 0 (inactive). For `Cc1ccc([N+](=O)[O-])cc1NC(=S)NC(=O)c1ccco1`, the manual score was 1 (active). In the case of `CSc1ccccc1NC(=O)Nc1ccccc1`, the manual score is reported as 0 (inactive). With `CCCCn1c(-c2csc3c2CCCC3)n[nH]c1=S` the manual score was 0 (inactive). For `O=C(NNS(=O)(=O)c1cc(Cl)cc(Cl)c1)c1sccc1-n1cccc1`, the manual score was 0 (inactive). In the case of `O=C(NC(=S)Nc1ccc(N2CCOCC2)c(Cl)c1)c1cncc(Br)c1`, the manual score is reported as 1 (active). For `CCc1nc2cc(Cl)c(Cl)cc2[nH]1`, the manual score was 0 (inactive). In the case of `CCSc1ccccc1C(=O)Nc1cccnc1`, the manual score is reported as 0 (inactive). For `O=C(NC(=S)Nc1nc2c(s1)CCCC2)c1ccccc1`, the manual score was 0 (inactive). For `Cc1ccc(CSc2ncnc3c2cnn3-c2ccc(C)cc2)cc1`, the manual score was 1 (active). For `CCOC(=O)c1oc2nc(C(C)C)c3c(c2c1N)CC(C)(C)OC3`, the manual score was 0 (inactive). With `CCOP(=O)(c1ccccc1)c1nc(-c2ccccc2C)oc1N1CCCCC1` (configuration not stated) the manual score was 0 (inactive). In the case of `CCOC(=O)c1ccc(NC(=O)Nc2ccc(OC)c(OC)c2)cc1`, the manual score is reported as 0 (inactive). In the case of `CCOC(=O)CSc1nc2c(sc(=S)n2-c2ccccc2OC)c(=O)n1Cc1ccco1`, the manual score is reported as -0.5 (inactive). For `COc1ccc(C2C(C(N)=O)=C(C)Nc3nc(-c4cccc(Cl)c4)nn32)cc1OC` (configuration not stated), the manual score was 0 (inactive). For `CCOc1ccc(NC(=O)Nc2cc(C)ccc2OC)cc1`, the manual score was 0 (inactive). In the case of `O=c1c2cccnc2[nH]c(=S)n1Cc1ccccc1`, the manual score is reported as 1 (active). In the case of `CC(C)CC(=O)Nc1cccc2c1C(=O)N(c1ccccc1)C2=O`, the manual score is reported as -1 (active). For `Cc1cc(=O)n2[nH]c(C)c(-c3ccccc3)c2n1`, the manual score was -0.5 (inactive). In the case of `CCCCn1nnc(NC(=S)NC(=O)c2ccc(-c3cccc(Cl)c3Cl)o2)n1`, the manual score is reported as 1 (active). With `COc1ccc(C(CCNCc2ccccc2F)c2ccc(F)cc2)cc1` (configuration not stated) the manual score was 0 (inactive). In the case of `CC1CCCC(NC(=S)Nc2ccc(SC(F)F)cc2)C1C` (configuration not stated), the manual score is reported as 0 (inactive). For `O=C(CSc1nnc2ccccn12)Nc1nsc(-c2ccccc2)n1`, the manual score was 0 (inactive). In the case of `Clc1ccc(CSc2ncn(-c3ccccc3)n2)cc1`, the manual score is reported as 0 (inactive). For `CCOC(=O)/C(=C/C=C1\Sc2ccccc2N1CC)C(C)=O`, the manual score was 3 (inactive). For `O=c1c2c3c(sc2nc2n1CCCCC2)CCCCC3`, the manual score was 0 (inactive). In the case of `CCN(CC)S(=O)(=O)c1cccc(S(=O)(=O)c2cccc(S(=O)(=O)N(CC)CC)c2)c1`, the manual score is reported as 0 (inactive). In the case of `Cc1ccccc1Cn1c(-c2cncs2)nc2ccccc21`, the manual score is reported as 0 (inactive). For `Cc1ccc(/C=N/n2c(COc3ccccc3)n[nH]c2=S)s1`, the manual score was 1 (active). With `CCOc1ccccc1Nc1nnc(Cc2ccccc2Cl)c(=O)[nH]1` the manual score was 0 (inactive). For `CCOC(=O)CN1NC2(CCC(C(C)(C)C)CC2)NC1=S` (configuration not stated), the manual score was 0 (inactive). With `CCOC(=O)Cn1c(=O)oc2cc(S(=O)(=O)Nc3ccc(N(CC)CC)cc3C)ccc21` the manual score was 0 (inactive). In the case of `CCOC(=O)c1c(NC(=S)NCCc2ccccc2)sc2c1CC(C(C)C)OC2` (configuration not stated), the manual score is reported as 0 (inactive). For `COC(=O)c1c(NC(=S)Nc2ccc(F)cc2[N+](=O)[O-])sc2c1CCCCC2`, the manual score was 1 (active). In the case of `COc1ccccc1C(=O)N1c2ccccc2Sc2ccccc21`, the manual score is reported as -1 (active). For `Cc1cccc(NC(=S)NNC(=O)c2csc3c2CCC(C)C3)c1` (configuration not stated), the manual score was 1 (active). With `CCc1ccc2c(c1)C1(NN=C(c3cccc4ccccc34)S1)C(=O)N2` (configuration not stated) the manual score was 0 (inactive). With `CCCCN(CCCC)c1nc2ccccc2nc1C(C#N)C(=O)NCCCOC` (configuration not stated) the manual score was 3 (inactive). For `CCc1ccc(NC(=S)NNC(=O)c2ccccc2OC(F)F)cc1`, the manual score was 1 (active). In the case of `COc1ccc(/C=C/C(=O)c2cc(Br)ccc(=O)c2O)cc1`, the manual score is reported as 1 (active). For `CCOC(=O)C(CC)n1cnc2c(nnn2-c2ccc(OC)cc2)c1=O` (configuration not stated), the manual score was -1 (active). For `CCN(CC)c1ccc2cc(C=O)c(=O)oc2c1`, the manual score was 3 (inactive). With `COc1ccc2c(c1)Sc1ccccc1N2CCN(C)C` the manual score was 0 (inactive). In the case of `O=C(COc1ccccc1)NC(=S)N1CCc2ccccc21`, the manual score is reported as 1 (active). With `CCCn1c(=N)n(CC(O)COc2cccc(C)c2)c2ccccc21` (configuration not stated) the manual score was 0 (inactive). In the case of `S=c1[nH]nc(COc2ccccc2)n1C1CCCCC1`, the manual score is reported as 1 (active). For `CC(C)c1ccccc1NC(=O)COC(=O)/C=C/c1cccc([N+](=O)[O-])c1`, the manual score was 0 (inactive). For `COC(=O)c1ccc(C(=O)OC)c(NC(=O)CSc2nc(-c3ccco3)cc(C(F)(F)F)n2)c1`, the manual score was 0 (inactive). For `N#C/C(=C/C=C/c1ccccc1)C(=O)Nc1ccccc1`, the manual score was 0 (inactive). For `CC1CCCCN1CCCn1c(=S)[nH]c2ccccc2c1=O` (configuration not stated), the manual score was 0 (inactive). In the case of `CCOC(=O)c1sc(NC(=S)NC(=O)c2ccco2)nc1C`, the manual score is reported as 1 (active). With `Oc1ccc2ccc3cccc[n+]3c2c1` the manual score was 3 (inactive). In the case of `CCCCCCc1cc2cc(-c3nnc(-c4cc(OC)c(OC)c(OC)c4)o3)c(=O)oc2cc1O`, the manual score is reported as 3 (inactive). In the case of `O=c1c2c(nc3c(-c4ccccc4)c[nH]n13)CCCC2`, the manual score is reported as 1 (active). In the case of `Cc1ccc(C)c(N=C2CCCN2Cc2ccccc2)c1C#N`, the manual score is reported as -1 (active). In the case of `O=C1c2ccccc2NC(c2ccc(-c3cccc(Cl)c3)o2)N1O` (configuration not stated), the manual score is reported as 1 (active). For `Cc1ccc(S(=O)(=O)CC(=O)Nc2ccc(S(=O)(=O)Nc3onc(C)c3C)cc2)cc1`, the manual score was 0 (inactive). With `CN1CCN(Cc2cccc(Oc3ccc(Cl)cc3)c2)CC1` the manual score was 0 (inactive). For `COC(=O)Nc1nc(C)c(C(=O)N(C)C)s1`, the manual score was 0 (inactive). With `O=C(C1CCCN1S(=O)(=O)c1cccc2cccnc12)N1CCc2ccccc21` (configuration not stated) the manual score was 0 (inactive). In the case of `S=c1[nH]nc(-c2cc3c(s2)-c2ccccc2CC3)o1`, the manual score is reported as 1 (active). With `CCCOC(=O)c1ccc(NC(=O)c2ccoc2C)cc1` the manual score was 0 (inactive). With `O=C(COc1ccccc1)NC(=S)Nc1cccc([N+](=O)[O-])c1` the manual score was 1 (active). In the case of `CN1C=CC2=C(C#N)C(N)C(C#N)(C#N)C(c3ccccc3)C2C1` (configuration not stated), the manual score is reported as 3 (inactive). For `CCCCOC(=O)c1ccc(NC(=S)NC(=O)c2c(Cl)cnn2CC)cc1`, the manual score was 1 (active). For `CN=C(C)C1=C(O)C(C(=O)OC)C(C)(C)CC1=O` (configuration not stated), the manual score was 0 (inactive). With `O=c1c2cc(N3CCOCC3)ccc2[nH]c(=S)n1Cc1ccc(Cl)cc1` the manual score was 0 (inactive). For `CSc1ccccc1C(=O)Nc1cccc(C(C)=O)c1`, the manual score was 0 (inactive). With `O=C(Nn1c(C2CCCCC2)nc2ccccc2c1=O)c1ccc([N+](=O)[O-])cc1Cl` the manual score was 0 (inactive). With `O=C(CN1CCCCC1)Nc1cccc(Oc2ccccc2)c1` the manual score was 0 (inactive). With `COc1ccc(-c2ccnc3nc(Sc4ncc(C(F)(F)F)cc4Cl)nn23)cc1` the manual score was 0 (inactive). In the case of `CC1=NCCN1S(=O)(=O)c1cc(Cl)ccc1Cl`, the manual score is reported as 0 (inactive). For `Cc1ccc(/C=N/Nc2nc(Cl)c(Cl)cc2Cl)s1`, the manual score was 1 (active). For `O=c1c2ccccc2nc(SCc2cn3ccsc3n2)n1-c1ccc(F)cc1`, the manual score was -1 (active). With `CCOC(=O)c1c(C)c(C(=O)N2CCc3ccccc3C2)c(C)n1CC` the manual score was 0 (inactive). In the case of `O=C(COc1ccc(Cl)cc1Cl)Nc1noc2ccccc12`, the manual score is reported as 0 (inactive). In the case of `O=S(=O)(c1ccc(-c2nnc(SCc3nnc(-c4ccccc4)o3)o2)cc1)N1CCCC1`, the manual score is reported as 0 (inactive). In the case of `O=C1/C(=C/c2ccc(N3CCCC3)cc2)NC(=S)N1C1CC1`, the manual score is reported as 3 (inactive). With `Cc1ccc(OCCCC(=O)Nc2nccs2)cc1` the manual score was 0 (inactive). For `COc1ccccc1NC(=O)c1ccc(S(=O)(=O)N2CCCC2)cc1`, the manual score was 0 (inactive). For `c1csc(CCNc2ncnc3sc4c(c23)CCC4)c1`, the manual score was -1 (active). With `O=C(Nc1nncs1)c1ccccc1NS(=O)(=O)c1cccs1` the manual score was 0 (inactive). For `CN(C)c1nc2n(c(=O)n1)C(C#N)CS2` (configuration not stated), the manual score was 0 (inactive). In the case of `O=C(CN1CCOCC1)Nc1ccc(C2CCCCC2)cc1`, the manual score is reported as 0 (inactive). For `CCN(c1ccccc1)S(=O)(=O)c1ccc(NC(=S)NC(=O)c2ccc(Br)o2)cc1`, the manual score was 1 (active). With `Cc1ccc(/C=C/C(=O)c2ccccc(=O)c2O)cc1C` the manual score was 1 (active). In the case of `CCCCn1c(N)c(C(=S)NC(=O)CC(C)(C)C)c(=O)n(C)c1=O`, the manual score is reported as 1 (active). In the case of `CCc1cc2cccc(C)c2nc1SCC(=O)c1ccc(NC(C)=O)cc1`, the manual score is reported as 1 (active). In the case of `Cc1ccc2nc(NC(=S)NC(=O)c3cccs3)sc2c1`, the manual score is reported as 0.5 (inactive). In the case of `O=C1Nc2ccccc2C12OCC1(CO2)COC2(OC1)C(=O)Nc1ccccc12` (configuration not stated), the manual score is reported as 0 (inactive). In the case of `CCc1ccc(C2=NN(c3ccc(S(N)(=O)=O)cc3)C(c3ccc(F)cc3)C2)cc1` (configuration not stated), the manual score is reported as 0 (inactive). For `Cc1ccc(C(=O)Nc2nc(-c3ccccc3)c(-c3ccccc3)o2)cc1`, the manual score was 1 (active). With `CCOn1c(=O)c(-c2cccs2)[n+]([O-])c2ccccc21` the manual score was 3 (inactive). For `C=CCN(CC=C)C(=S)NC(=O)c1ccc(OC)c(Br)c1`, the manual score was 1 (active). For `O=c1c2cc(Cl)ccc2[nH]c(=S)n1Cc1ccco1`, the manual score was 1 (active). In the case of `CCN(CC)C(=S)SCC(=O)Nc1nc(=O)c2ccccc2s1`, the manual score is reported as 1 (active). In the case of `CCCOC(=S)NC(=O)c1sc2ccccc2c1Cl`, the manual score is reported as 1 (active). For `CCc1c(C)nc(SCC(=O)N2CCc3ccccc32)[nH]c1=O`, the manual score was 0 (inactive). In the case of `CC(C)c1nc(N2CCOCC2)c(C#N)c2c1CCCC2`, the manual score is reported as 0 (inactive). With `Cc1cccc(C)c1NC1=NC(=S)N(c2ccc(N(C)C)cc2)C1(C)C` the manual score was 1 (active). For `CC1(c2ccccc2)CC(C)(C)N2C(=O)/C(=C3\SC(=S)NC3=O)c3cccc1c32` (configuration not stated), the manual score was 1 (active). With `O=[N+]([O-])c1ccc(/C=N/NC(=S)Nc2ccccc2F)o1` the manual score was 1 (active). With `N[C@@H](Cc1ccccc1)c1nnc(SCc2ccccc2F)o1` the manual score was 0 (inactive). With `C/C(=N\NC(=S)NC(C)C)c1ccc(Cl)s1` the manual score was 1 (active). For `O=C1N=C(c2ccccc2)S/C1=C\c1cccs1`, the manual score was 3 (inactive). With `O=C(NC(=S)N1CCN(c2ccc(F)cc2)CC1)C12CC3CC(CC(C3)C1)C2` the manual score was 1 (active). With `O=C(c1ccccc1)N1CCCc2ccccc21` the manual score was 0 (inactive).
